The subject of assay [1] is Falciformispora senegalensis CBS197.79. As to the kind of experiment: growth relative to untreated control; higher = less inhibition, active = 20 or less. An outline of the steps: (§1)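 Growth was expressed as metabolic activity relative to the untreated growth control, with both corrected using a blank of medium plus dye. Hyphal fragments of M. mycetomatis MM55 or F. senegalensis CBS197.79 were suspended to 68–72% transmission at 660 nm in colourless RPMI 1640 containing L-glutamine and MOPS. In 96-well plates they were exposed to compound at 100 or 25 µM for 7 days at 37 °C, and viability was read with MTS (2 h, 490 nm) or resazurin (600 nm).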

Assay [2] concerns Madurella mycetomatis MM55. The assay is described as above. The essentials:
as §1

Structures are written as SMILES. Values without a mark were called inactive.

Turning to `CC(C)(C)NCc1ccc(Nc2ccnc3cc(Cl)ccc23)cc1O`, the growth was 95.8% in assay [1] (25 µM), 17.1% (active) in assay [1] (100 µM), 79.1% in assay [2] (25 µM) and 3.73% (active) in assay [2] (100 µM).
As for `O=C(c1ccc(Nc2nccc(-c3cc(Cl)cc(C(F)(F)F)c3)n2)cc1)N1CC2(COC2)C1`, the growth is 96% in assay [1] (25 µM), 96.8% in assay [1] (100 µM), 62.9% in assay [2] (25 µM) and 50.6% in assay [2] (100 µM).
With `CO[C@@H]1[C@H](N(C)C(=O)c2ccccc2)C[C@H]2O[C@]1(C)n1c3ccccc3c3c4c(c5c6ccccc6n2c5c31)C(=O)NC4`, the growth in assay [1] (25 µM) is 113%; in assay [1] (100 µM), 89.5%; in assay [2] (25 µM), 77.9%; in assay [2] (100 µM), 87.3%.
In the case of `COc1ccc(CCN(C)CCCC(C#N)(c2ccc(OC)c(OC)c2)C(C)C)cc1OC` (stereo not given), the growth in assay [1] (25 µM) is 110%; in assay [1] (100 µM) it was 98.5%; in assay [2] (25 µM), 76.9%; in assay [2] (100 µM), 98.8%.
For `Cn1cnc2c(F)c(Nc3ccc(Br)cc3Cl)c(C(=O)NOCCO)cc21` the same measures were 96.9%, 103%, 110% and 86.3%.
Taken in the same sequence, the figures for `CCOc1ccc(-c2nc(NC(=O)Cc3cccc(OC)c3)sc2C)cc1` were 93.7%, 80.5%, 99.6% and 83.1%.
For `c1cc(N2CCC(CN3CCOCC3)CC2)c2sccc2n1` the same measures were 79%, 32.1%, 90.4% and 31.4%.
`CCN(CC)CCOc1ccc(C(O)(Cc2ccc(Cl)cc2)c2ccc(C)cc2)cc1` (stereo not given): the growth in assay [1] (25 µM) was 7.03% (active); in assay [1] (100 µM), 8.2% (active); in assay [2] (25 µM), 3.26% (active); in assay [2] (100 µM), 3.33% (active).
For `CC[C@H](C)[C@@H]1NC(=O)c2csc(n2)[C@H]([C@@H](C)CC)NC(=O)c2csc(n2)CNC(=O)c2nc1oc2C` the same measures were 83.8%, 100%, 64.4% and 44.8%.
For `O=c1[nH]c2ccccc2n1CCCN1CCN(C(c2ccccc2)c2ccccc2)CC1` the same measures were 103%, 28.7%, 91.1% and 5.01% (active).

The record behind these values is the supplement of paper PMC11172423.
